Only some compounds are listed: those with a hit (about 1.3% of all), similar ones and a draw of the others.
PREPL inh: inhibitors of human prolyl oligopeptidase-like enzyme PREPL; Q4J6C6; recombinant PREPL, fluorescence polarization activity-based probe; inhibition, % at 5.96 µM; hit rate 0.68% among 320,000
UBC13 polyUb: human UBC13 polyubiquitination inhibition | inhibition, % at 20 µM | P61088 | hit rate 0.47% among 330,000 | UBC13 polyubiquitin chain formation, TR-FRET | AID 485273; in the data active means inhibition above about 45%, passing the limit was not always enough
beta cell repl: induces beta-cell replication in MIN6 cells; MIN6 cells proliferation, ATPlite luminescence, 48 h; cells starved in 0.2% serum; 100% = growth in 10% serum; proliferation, % at 10 µM; hit rate 0.29% among 330,000;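 active means compounds whose signal lies at least 3.5 SD above the mean of all wells on their plate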
RAD54 inh: blocks human RAD54 Holliday junction branch migration. Q92698. FAM/BHQ fluorescence. inhibition, % at 10.4 µM. hit rate 0.14% among 360,000. AID 602329;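 active means mean normalized replicate activity at least 40 and at least half of replicates scoring 40 or more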;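 further: inhibitors cause a drop in the FAM fluorescence signal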
Target sequence (Q92698 whole entry, looked up): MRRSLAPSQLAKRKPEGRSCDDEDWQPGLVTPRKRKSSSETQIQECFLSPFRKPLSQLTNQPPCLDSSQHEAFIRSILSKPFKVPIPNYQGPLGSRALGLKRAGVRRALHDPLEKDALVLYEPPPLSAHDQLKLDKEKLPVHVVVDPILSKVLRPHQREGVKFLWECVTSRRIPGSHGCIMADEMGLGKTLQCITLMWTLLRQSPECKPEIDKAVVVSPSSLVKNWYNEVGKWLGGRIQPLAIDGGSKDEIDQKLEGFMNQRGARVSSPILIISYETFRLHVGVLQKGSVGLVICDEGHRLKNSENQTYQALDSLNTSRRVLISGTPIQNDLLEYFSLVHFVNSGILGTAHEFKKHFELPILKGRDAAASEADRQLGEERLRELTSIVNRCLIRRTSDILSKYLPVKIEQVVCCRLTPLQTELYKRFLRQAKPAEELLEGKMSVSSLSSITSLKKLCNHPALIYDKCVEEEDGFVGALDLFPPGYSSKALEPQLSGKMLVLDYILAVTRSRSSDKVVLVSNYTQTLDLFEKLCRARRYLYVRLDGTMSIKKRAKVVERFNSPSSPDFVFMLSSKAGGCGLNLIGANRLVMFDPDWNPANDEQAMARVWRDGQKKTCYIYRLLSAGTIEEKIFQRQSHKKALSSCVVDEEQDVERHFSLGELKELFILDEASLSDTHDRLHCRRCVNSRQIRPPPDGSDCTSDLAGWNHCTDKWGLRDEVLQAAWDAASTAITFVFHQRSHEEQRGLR
FID counter: displaces DNA intercalator in HCV helicase counter-screen. hit rate 0.17% among 290,000. inhibition, % at 7.9 µM. DNA fluorescent intercalator displacement, fluorescence; in the data active means inhibition above about 37%;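 further: higher means more ethidium bromide displaced from hairpin DNA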
RAD52 anneal inh: blocks human RAD52 DNA annealing. recombinant RAD52 DNA annealing, FRET fluorescence. AID 651710. P43351. inhibition, % at 18.7 µM. hit rate 0.46% among 360,000;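 active means every replicate showing at least 50% inhibition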
PREPL inh cf: human PREPL inhibition, confirmation | shares compounds with PREPL inh | recombinant PREPL, fluorescence polarization activity probe | inhibition, % at 5.96 µM | hit rate 67% among 2,000 | AID 2803
Of the large screens only hits and unclear results are named; the others gave an inactive call (follow-up assays come after a bar, where shown). Unless noted, no stated cut-off is given here; in the data, active means inhibition above about 43%; inactive means the rest.

O=C(NCC[C@H]1CC[C@H](NS(=O)(=O)Cc2ccccc2)[C@@H](CO)O1)C1CCCC1	none (no result: PREPL inh, UBC13 polyUb, beta cell repl, FID counter)
COc1ccc(CCC(=O)OCC(=O)Nc2sccc2C(N)=O)cc1OC	PREPL inh 48 (no result: FID counter) | PREPL inh cf inactive
CCO[C@H]1OC(C(=O)N2CCN(Cc3ccc4c(c3)OCO4)CC2)=C[C@@H](c2csc3ccccc23)[C@@H]1CCCO	PREPL inh 54 | PREPL inh cf 46
O=C(O/N=C(\c1ccccc1)c1ccncc1)c1ccccc1Cl	PREPL inh 54 | PREPL inh cf inactive
COc1ccc(NC(=O)C2CCN(S(=O)(=O)c3c(C)noc3/C=C/N(C)C)CC2)cc1	none
CC(=Cc1ccccc1)C=C1SC(=S)N(CCCC(=O)Nc2ccc(C(=O)O)c(O)c2)C1=O	none (no result: PREPL inh, UBC13 polyUb, beta cell repl, FID counter)
Nc1nc(N)nc(-c2cc(O)ccc2O)n1	none (no result: FID counter)
COc1ccc(N2CCN(CCCNS(=O)(=O)c3c(C)noc3/C=C/N(C)C)CC2)cc1	PREPL inh 71 (no result: RAD54 inh, RAD52 anneal inh) | PREPL inh cf inactive
COc1ccc(CN(C)C[C@H]2OCCCC[C@@H](C)Oc3ccc(NC(=O)c4ccccc4)cc3C(=O)N([C@H](C)CO)C[C@H]2C)cc1	none (no result: PREPL inh, UBC13 polyUb, beta cell repl, FID counter)
CC(O)[C@H]1CN=C(N)N1CCc1cc(C(F)(F)F)cc(C(F)(F)F)c1 (stereo not given in full)	none (no result: FID counter)
CCC(=O)Nc1ccc2c(c1)OC[C@@H](C)N(C(=O)c1ccc(F)cc1)C[C@H](C)[C@H](OC)CN(C)C2=O	none (no result: PREPL inh, UBC13 polyUb, beta cell repl, FID counter)
CCC(C)[C@H]1CNC(=S)N1CCc1cccc2ccccc12 (stereo not given in full)	none (no result: FID counter)
O=c1c(O)c(-c2cc(O)c(O)c(O)c2)oc2cc(O)cc(O)c12	PREPL inh 90 (no result: FID counter) | PREPL inh cf 55
COc1ccc(CCN=C(N)C(C)c2ccccc2)cc1OC (stereo not given)	none
CCOC(=O)c1sc2nc(CC(=O)OC)nc(NCCN3CCOCC3)c2c1C	none (no result: PREPL inh, UBC13 polyUb, beta cell repl, RAD52 anneal inh)
O=C(C1=C[C@@H](c2ccc(Br)cc2)C[C@@H](OCc2ccc(CO)cc2)O1)N1CCOCC1	PREPL inh 44 | PREPL inh cf 51
Cc1ccc(/C=C/C(=O)Nc2ccc(N(C)C)cc2)o1	PREPL inh 48 (no result: RAD52 anneal inh) | PREPL inh cf inactive
O=C1OC[C@@H]2CCCN2C(=O)[C@H](CC(=O)N(CCO)Cc2ccccc2)C/C=C\C[C@H]1Cc1ccc(F)cc1	PREPL inh 51 (no result: FID counter) | PREPL inh cf inactive
CC1=Nc2cccc3cccc(c23)N1	PREPL inh 45 (no result: RAD52 anneal inh) | PREPL inh cf inactive
COc1ccc2sc(N(CCCN(C)C)C(=O)c3ccc(S(=O)(=O)N4CCCC4)cc3)nc2c1	none (no result: FID counter)
O=C(C1=C[C@@H](c2ccc3c(c2)OCO3)C[C@@H](OCCCCO)O1)N1CCN(Cc2ccc3c(c2)OCO3)CC1	PREPL inh 50 | PREPL inh cf 49
CCn1c(=O)c(C(=O)NCCc2ccccc2)c(O)c2ccccc21	none (no result: RAD52 anneal inh)
CCOC(=O)c1sc(N/N=C/c2cc(Br)c(O)c(OC)c2)nc1C	PREPL inh 44 | PREPL inh cf 48
CCC1(CC)Cc2ccccc2C(=C(C#N)C#N)N1	none (no result: RAD52 anneal inh)
CCN1[C@H](C(=O)NCc2ccc(F)cc2)[C@@H](CO)[C@@H]2Cn3c(ccc(-c4ccccc4OC)c3=O)[C@@H]21	none (no result: PREPL inh, UBC13 polyUb, beta cell repl, FID counter)
O=C(C1=C[C@H](c2ccc(Br)cc2)C[C@H](OCc2ccc(CO)cc2)O1)N1CCOCC1	PREPL inh 43 | PREPL inh cf inactive
Cc1cc(C)c2sc(NNC(=O)c3ccc(S(=O)(=O)N4CCc5ccccc5C4)cc3)nc2c1	none
CN(C)C(=O)C[C@H]1C[C@@H]2c3cc(NC(=O)Nc4ccc(C(F)(F)F)cc4)ccc3O[C@@H]2[C@@H](CO)O1	none (no result: PREPL inh, UBC13 polyUb, beta cell repl, FID counter)
COc1cc(/C=N/n2cnnc2)ccc1OCc1ccccc1	PREPL inh 46 (no result: RAD52 anneal inh) | PREPL inh cf inactive
Cc1ccc(N=Cc2sc(O)c3ccccc23)cc1	PREPL inh 50 (no result: RAD52 anneal inh) | PREPL inh cf 54
COCC(=O)N1CC(=O)N2[C@@H](CO)[C@@H](c3ccc(C#Cc4cccc(OC)c4)cc3)[C@@H]2C1	none (no result: PREPL inh, UBC13 polyUb, beta cell repl, RAD54 inh, FID counter)
COc1cc(C(=O)NC(=S)Nc2ccc(N3CCCC3)cc2)cc(OC)c1OC	PREPL inh 69 (no result: RAD54 inh, RAD52 anneal inh) | PREPL inh cf 46
COc1cc2cc3c(N)c(C(=O)NCc4ccco4)sc3nc2cc1OC	PREPL inh 46 (no result: RAD52 anneal inh) | PREPL inh cf 57
C[C@@H]1CN([C@H](C)CO)C(=O)c2cc(NS(=O)(=O)c3cn(C)cn3)ccc2O[C@H]1CN(C)Cc1ccc(C(=O)Nc2ccccc2N)cc1	none (no result: PREPL inh, UBC13 polyUb, beta cell repl, FID counter)
O=C(C1=C[C@@H](c2ccc(Br)cc2)C[C@@H](OCCCCO)O1)N1CCN(Cc2ccccc2)CC1	PREPL inh 63 | PREPL inh cf 57
CC(/C=C/c1ccco1)=N/NC(=O)c1ccc(C)nc1	PREPL inh 60 | PREPL inh cf inactive
O=C(CSc1ccc2nnc(CCNC(=O)c3ccccc3)n2n1)NC1CCCC1	none
Cc1[nH]c2ccc(C(=O)NCCN3CCCCCC3)cc2c1C	PREPL inh 61 | PREPL inh cf inactive
CCN1CCc2nc3sc(C(=O)N4CCc5ccccc5C4)c(N)c3cc2C1	PREPL inh 65 | PREPL inh cf 48
CCc1ccccc1NC(=O)CN1CCN(C(=O)c2cccc(-n3cnnn3)c2)CC1	PREPL inh 65 (no result: FID counter) | PREPL inh cf inactive
CC(C)OC(=O)c1cc2c(ccn2-c2ccc(F)cc2)n1CC(=O)N1CCN(C(=O)c2ccco2)CC1	PREPL inh 47 | PREPL inh cf 48
O=C(COc1ccccc1)NNC(=O)c1ccc(Cl)cc1	none (no result: FID counter)
CC(C)OC(=O)c1cc2c(ccn2C)n1CC(=O)N1CCC(Cc2ccccc2)CC1	PREPL inh 44 (no result: RAD52 anneal inh) | PREPL inh cf inactive
CCCNC(=O)N1CC2(CN(C(=O)C3CCOCC3)C2)c2c([nH]c3cc(OC)ccc23)[C@@H]1CO	none (no result: PREPL inh, UBC13 polyUb, beta cell repl, RAD54 inh, FID counter)
O=C(C1=C[C@@H](c2ccccc2)C[C@@H](OCCCCO)O1)N1CCN(Cc2ccc3c(c2)OCO3)CC1	PREPL inh 57 | PREPL inh cf inactive
C[C@H](CO)N1C[C@H](C)[C@@H](CN(C)Cc2ccccc2F)Oc2cc(C3=CCCC3)ccc2S1(=O)=O	none (no result: PREPL inh, UBC13 polyUb, beta cell repl, FID counter)
COc1cc(C(=O)NCC2CCCO2)ccc1OCc1ccc(Cl)cc1Cl (stereo not given)	PREPL inh 44 (no result: RAD54 inh, FID counter) | PREPL inh cf inactive
CC(=O)c1ccc2c(c1)N(CCCN1CCC(CCO)CC1)c1ccccc1S2	none (no result: FID counter)
CCNC(=O)C[C@H]1CC[C@H]2[C@@H](COc3ccc(NS(C)(=O)=O)cc3C(=O)N2C)O1	none (no result: PREPL inh, UBC13 polyUb, beta cell repl, FID counter)
O=[N+]([O-])c1ccc(N2CCN(c3cccc(Cl)c3)CC2)cn1	PREPL inh 47 | PREPL inh cf inactive
CCn1c(SCC(=O)Nc2ccccc2OC)nc2ccccc2c1=O	none (no result: RAD54 inh, RAD52 anneal inh)
